In PubChem BioAssay one finds composite z-score and composite Z-score data, which are given here for 14 compounds.

One experiment has as its target Albumin (Bos taurus) (UniProt P02769). In words: bovine serum albumin binders on microarray, profiling panel, artefact control for SMM control protein annotation, biochemical, small-molecule microarray, Alexa647 label, 635/667 nm fluorescence (AID 1118).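 Also: score merges 667 nm emission intensity and signal-to-noise per printed compound spot.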 The settings on record: BSA-A647 binding, fluorescence 635 nm, higher = more signal.
The nature of experiment [1]: small-molecule microarray binders of probe aXIP, primary screen, biochemical, NeuroSMM set, 635/667 nm fluorescence (AID 1119).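 Also: probe is the protein aXip251-270 applied at 1 µg/mL to compound-printed slides; binding of probe to printed compounds measured as 667 nm fluorescence plus signal to noise.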 The settings on record: higher = more signal, called active from +8 up or from −8 down.
The nature of experiment [2]: small-molecule binders of probe aNOTCH3, primary screen, biochemical, small-molecule microarray, 635/667 nm fluorescence (AID 1120).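 Also: probe is a biotin-tagged antibody raised against NOTCH3 rather than NOTCH3 protein; score merges spot fluorescence near 667 nm with spot signal to noise.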 The settings on record: higher = more signal.
The nature of experiment [3]: small-molecule binders of probe aNOTCH2, primary screen, biochemical, small-molecule microarray, 635/667 nm fluorescence (AID 1121).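 Also: score merges feature fluorescence read at 667 nm with its signal to noise.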 The following applies: higher = more signal.
Experiment [4] has as its target Carbonic anhydrase 2 (Homo sapiens) (UniProt P00918). In words: CAII small-molecule binders, profiling panel, biochemical, small-molecule microarray, Alexa647-labelled CAII (AID 1122). The settings on record: CAII-A647 binding fluorescence, higher = more signal.
Experiment [5] in a line: COS7 lysate on small-molecule microarray, probe aHis, 635 nm (AID 1123).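 Also: z-score combines 667nm fluorescence intensity with signal-to-noise per printed compound spot.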 The settings on record: COS7 cell lysate, fluorescence, higher = more signal.
A short description of experiment [6]: compound binding in COS7 lysate, probe aLAP1, primary screen, cell lysate, small-molecule microarray (AID 1124).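 Also: lysate comes from COS7 cells expressing LAP1 and is applied at 0.3 µg/mL; score merges spot fluorescence near 667 nm with signal-to-noise over triplicate slides.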 The settings on record: probe aLAP1, fluorescence, higher = more signal.
The test system of a further experiment is Sam68 (KHDRBS1). In words: Sam68 small-molecule binders, primary screen, biochemical, small-molecule microarray, 635 nm fluorescence (AID 1125).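 Also: score merges 667 nm channel intensity with signal to noise over triplicate slides.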 The following applies: small-molecule microarray binding, higher = more signal.
For experiment [7], the system named is Chordin-like protein 2 (CHRDL2). In words: CHRDL2 small-molecule binders, primary screen, biochemical, small-molecule microarray, 635 nm fluorescence (AID 1126).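 Also: printed compound slides probed with Chrdl2 protein at 4 µg/mL for 1 h at 4 C; score merges 667 nm emission intensity with signal to noise over three replicate slides.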 The following applies: small-molecule microarray binding, fluorescence 635 nm; higher = more signal.
Experiment [8] concerns the target Concanavalin-A (Canavalia ensiformis) (UniProt P02866). In words: ConA small-molecule binders, primary screen, artefact control for SMM control protein annotation, biochemical, small-molecule microarray, Alexa647 label, 635 nm (AID 1127).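 Also: z combines 667 nm emission intensity with signal-to-noise across three replicate slides.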 The settings on record: ConA-A647 binding fluorescence, higher = more signal.

Activity calls are given as the source filed them.

Sequence of Albumin (Bos taurus) (P02769 whole entry, looked up): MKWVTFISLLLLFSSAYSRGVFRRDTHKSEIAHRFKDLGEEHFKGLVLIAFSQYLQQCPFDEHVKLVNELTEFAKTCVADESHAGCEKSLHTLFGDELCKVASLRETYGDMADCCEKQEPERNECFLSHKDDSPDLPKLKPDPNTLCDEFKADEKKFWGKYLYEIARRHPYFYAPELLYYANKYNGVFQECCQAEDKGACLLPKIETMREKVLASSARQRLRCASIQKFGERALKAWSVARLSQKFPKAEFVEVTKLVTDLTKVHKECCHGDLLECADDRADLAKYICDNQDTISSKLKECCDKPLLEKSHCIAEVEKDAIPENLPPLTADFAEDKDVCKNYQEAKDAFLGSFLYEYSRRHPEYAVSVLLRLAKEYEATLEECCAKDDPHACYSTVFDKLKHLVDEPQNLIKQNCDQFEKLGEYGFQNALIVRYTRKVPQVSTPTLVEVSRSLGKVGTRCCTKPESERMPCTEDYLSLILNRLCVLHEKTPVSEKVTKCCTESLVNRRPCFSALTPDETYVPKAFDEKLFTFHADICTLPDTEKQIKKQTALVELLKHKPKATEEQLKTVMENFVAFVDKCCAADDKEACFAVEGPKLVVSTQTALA
Sequence of Concanavalin-A (Canavalia ensiformis) (P02866 whole entry, looked up): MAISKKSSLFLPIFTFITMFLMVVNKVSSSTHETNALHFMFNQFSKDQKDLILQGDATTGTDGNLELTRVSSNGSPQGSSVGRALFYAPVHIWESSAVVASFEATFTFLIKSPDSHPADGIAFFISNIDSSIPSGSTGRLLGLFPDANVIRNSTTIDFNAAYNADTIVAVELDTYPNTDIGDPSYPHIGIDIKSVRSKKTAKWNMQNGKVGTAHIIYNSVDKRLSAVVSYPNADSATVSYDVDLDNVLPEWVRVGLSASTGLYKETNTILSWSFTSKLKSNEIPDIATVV

As to `COc1ccc([Si](C)(C)[C@H]2[C@H](CC(=O)N(CCO)Cc3ccccc3)O[C@@]3(C(=O)N(c4ccccc4)c4ccccc43)[C@@H]2C)cc1`, the composite z-score with Albumin (Bos taurus) was 0.504; in [2] it was 0.123; in experiment [3] it was -0.117; in experiment [4], 0.34; in [5] it was 0.66; in [6], 0.264. Moreover, the results for the composite z-score (in the experiment with Sam68 (KHDRBS1); in [7]; in experiment [8]) were 1.2, 1.19 and 1.06, respectively. In addition, the composite Z-score in experiment [1] was 0.308 (inactive).
On to `COCCOC(=O)N1C(=O)[C@@]2(c3cc(C#CCCO)ccc31)[C@H](C(=O)N1CCN(c3ncccn3)CC1)[C@H]1C(=O)O[C@H](c3ccccc3)[C@H](c3ccccc3)N1[C@@H]2c1ccc(OCCO)cc1`, for which the composite z-score in the experiment with Albumin (Bos taurus) is 0.788; in experiment [2], 0.199; in experiment [3], -0.0817; in experiment [4], 0.621; in experiment [5], 2.13; in experiment [6], 0.419. The composite z-score was found to be 1.29 with Sam68 (KHDRBS1), 0.372 in experiment [7] and 1.12 in experiment [8]. In experiment [1], the composite Z-score was -0.265 (inactive).
For `C[N+](C)(C)CCCC[C@@H]1NC(=O)[C@H]2C[C@@H](C(=O)O)[C@@H](c3ccc(O)cc3)N2C1=O`, the composite z-score with Albumin (Bos taurus) is -0.804; in [2], -0.165; in [3], -0.104; in experiment [4] it was 0.704; in experiment [5], 1.4; in experiment [6], 0.606. Moreover, the composite z-score is 0.744 in the experiment with Sam68 (KHDRBS1), 0.616 in experiment [7] and 0.905 in experiment [8]. Further, the composite Z-score in [1] is -0.55 (inactive).
`C=C(C(=O)CC[C@@H](OC(=O)c1ccccc1-c1ccccc1C(=O)O)c1ccc(OCCO)cc1)C(C)C`: the composite z-score with Albumin (Bos taurus) was 0.0832; in [2] it was 0.169; in [3] it was -0.0876; in experiment [4], 0.801; in [5], 0.393; in [6], -0.0004. The composite z-score in the experiment on Sam68 (KHDRBS1) worked out at 0.929; in [7], 0.639; in experiment [8], 0.94. The composite Z-score in experiment [1] is -0.32 (inactive).
Consider `CCCCN1CC=CC23O[C@@H]4C=CCCOC(=O)C4[C@H]2C(=O)N(CCO)[C@@H]3C1=O` (stereo not given in full), for which the composite z-score with Albumin (Bos taurus) was 0.0656; in experiment [2], -0.246; in [3] it was -0.109; in experiment [4], 0.79; in experiment [5], -1.36; in experiment [6], 1.94. The composite z-score was -0.33 with Sam68 (KHDRBS1), -0.418 in experiment [7] and -0.0932 in [8]. In addition, the composite Z-score in [1] was -0.535 (inactive).
Take `CC(C)c1ccc(NN2C(C(O)C(C)c3ccccc3)C=CC3C(=O)N(c4ccccc4)C(=O)C32)cc1` (stereo not given): the composite z-score turned out to be 1.03 in the experiment with Albumin (Bos taurus); 0.578 in experiment [2]; 0.589 in [3]; 0.749 in experiment [4]; 3.34 in [5]; 0.952 in experiment [6]. Also, the composite z-score with Sam68 (KHDRBS1) turned out to be 1.28; in experiment [7] it was 0.306; in experiment [8], 1.17. The composite Z-score in [1] was 0.304 (inactive).
As to `CN1C(=O)C2C=CC(C(O)c3ccc(I)cc3)N(N(c3ccccc3)c3ccccc3)C2C1=O` (stereo not given), the composite z-score was 0.626 in the experiment with Albumin (Bos taurus); -0.0328 in experiment [2]; 0.0129 in experiment [3]; 0.243 in [4]; 0.307 in experiment [5]; 0.249 in [6]. The composite z-score in the experiment on Sam68 (KHDRBS1) was -0.397; in experiment [7] it was 0.0635; in experiment [8], 0.326. In addition, in experiment [1], the composite Z-score was 0.263 (inactive).
As for `C=CCNC(=O)[C@@H]1[C@H]2C(=O)O[C@H](c3ccccc3)[C@H](c3ccccc3)N2[C@H](c2ccc(OCCO)cc2)[C@@]12C(=O)Nc1ccc(C#CC3=CCCCC3)cc12`, the composite z-score was 0.806 with Albumin (Bos taurus); 0.0493 in experiment [2]; -0.145 in experiment [3]; 0.512 in experiment [4]; 1.33 in experiment [5]; 0.402 in experiment [6]. Besides, the composite z-score was found to be 1.3 in the experiment on Sam68 (KHDRBS1), 0.0821 in [7] and 1.14 in [8]. Moreover, the composite Z-score in experiment [1] was 0.653 (inactive).
In the case of `COc1ccc([Si](C)(C)[C@H]2[C@H](CC(=O)N(CCO)Cc3ccccc3)O[C@@]3(C(=O)N(Cc4ccc(N5C(=O)c6cccc7cccc5c67)cc4)c4ccccc43)[C@@H]2C)cc1`, the composite z-score with Albumin (Bos taurus) is 0.0079; in experiment [2], 0.376; in experiment [3] it was -0.0928; in experiment [4], 0.593; in experiment [5], 1.52; in experiment [6], 0.801. Also, the composite z-score in the experiment on Sam68 (KHDRBS1) worked out at 0.747; in experiment [7], 0.71; in experiment [8], 1.16. Moreover, the composite Z-score in experiment [1] is 0.0959 (inactive).
Regarding `O=C(NCCN1CCOCC1)[C@@H]1c2ccccc2C(=O)N(CC23CC4CC(CC(C4)C2)C3)[C@H]1c1ccc(CO)cc1`, the composite z-score is 0.974 in the experiment with Albumin (Bos taurus); 0.216 in experiment [2]; 0.0129 in [3]; 0.642 in experiment [4]; 2.17 in experiment [5]; 0.522 in experiment [6]. The composite z-score in the experiment with Sam68 (KHDRBS1) stood at 1.3; in [7], 0.0884; in experiment [8] it was 1.14. Besides, in experiment [1], the composite Z-score is 0.864 (inactive).
In the case of `COc1ccc(CCNC(=O)[C@@H]2c3ccccc3C(=O)N(C(C)C)[C@H]2c2ccc(CO)cc2)cc1`, the composite z-score with Albumin (Bos taurus) is -1.09; in experiment [2] it was -0.209; in [3] it was -0.132; in [4] it was 0.722; in experiment [5], 1.42; in experiment [6], -0.362. Besides, the figures for the composite z-score (in the experiment with Sam68 (KHDRBS1); in experiment [7]; in experiment [8]) were -0.139, -1.87 and -0.574, respectively. Also, the composite Z-score in experiment [1] is 1.13 (inactive).
On to `Cc1c(NC(=O)/C(C#N)=C/C=C/c2ccc([N+](=O)[O-])cc2)c(=O)n(-c2ccccc2)n1C`, for which the composite z-score with Albumin (Bos taurus) was determined as 0.974; in experiment [2], 0.144; in experiment [3], 0.0966; in experiment [4] it was 0.584; in experiment [5], 2.23; in experiment [6], 0.82. Also, the composite z-score with Sam68 (KHDRBS1) came out at 1.3; in [7] it was 0.0495; in experiment [8], 1.04. Moreover, the composite Z-score in experiment [1] is 0.947 (inactive).
With `CCCCC(=C=CC[C@@H](O)c1ccc(OCCO)cc1)CCO`, the composite z-score with Albumin (Bos taurus) is 0.543; in [2], -0.0947; in experiment [3], -0.12; in experiment [4] it was 0.755; in experiment [5], 1.46; in [6], 0.145. The composite z-score in the experiment on Sam68 (KHDRBS1) was 0.118; in experiment [7], -0.346; in [8] it was -0.321. In experiment [1], the composite Z-score was 0.742 (inactive).
Turning to `C=CCNC(=O)[C@H]1[C@@H]2C(=O)O[C@@H](c3ccccc3)[C@@H](c3ccccc3)N2[C@@H](c2ccc(O)cc2)[C@]12C(=O)Nc1ccccc12`, the composite z-score with Albumin (Bos taurus) was -0.118; in experiment [2], -0.278; in experiment [3], -0.0681; in [4], 0.331; in [5], 0.45; in experiment [6] it was 0.219. The composite z-score in the experiment on Sam68 (KHDRBS1) is 1.07; in [7], -0.21; in [8], 0.872. Moreover, the composite Z-score in experiment [1] is -0.139 (inactive).
